This is an account of results in PubChem BioAssay (NCI).

About 79,000 compounds went through this panel and 15% of them were active in at least one assay; those are over-represented in the sample as a whole. A number with no mark means an inactive call. Calls of active or inactive are those of the source. No stated cut-off is given here; in the data, active means growth inhibition above about 70%; inactive means the rest.

The assay can be described thus: NCI Yeast Anticancer Drug Screen. Data for the rad14 strain (AID 159).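 Further: 0% = growth of vehicle-treated control cultures.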 The conditions noted are these: S. cerevisiae rad14 strain growth inhibition; at 11.0 µM; hits give high values. Summed up: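 DNA repair-defective yeast, compound-exposed; % growth inhibition derived by comparison with vehicle-treated controls.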
`CCCc1cc(C(=O)OCC)cc(CCC)c1O`: the growth inhibition was -11%.

Turning to `CC(C)[N+]([O-])(CCCNc1c2ccccc2nc2cccc([N+](=O)[O-])c12)C(C)C`, the growth inhibition is 98% (active). For the compound `COc1cc2c3c(cccc3c1)C(=O)N(CCN(C)C)C2=O`, the growth inhibition is -24%. As to `NC(=O)NN=C(CS)CS`, the growth inhibition is 6%. With `Cc1ccc(NC(=O)/C(Cl)=C(\Cl)C(=O)O)cc1C`, the growth inhibition is 26%. Take `CCN(CC)CC[n+]1ccc2c(C)c3[nH]c4ccc(O)cc4c3c(C)c2c1`: the growth inhibition is 3%. With `CC(CC(C)(C)[N+](C)(C)C)[N+](C)(C)C` (stereo not given), the growth inhibition was 3%. For the compound `COc1ccc(OC)c2cc3ccccc3cc12`, the growth inhibition is -3%. Under `Nc1ncncc1C(C1=C(O)COC1=O)C1=C(O)COC1=O` stands -2%. Then `CSC1=NNC(SC)=NN1`, with 36%. Regarding `Cc1c(Cl)ccc2c1S(=O)(=O)c1cccc(Cl)c1-2`, the growth inhibition is 2%.

`[O-][n+]1c2ccc(O)cc2nc2ccc(Cl)cc21`: the growth inhibition was 30%.

For `COc1ccc2ccc3ccccc3c2c1C=O`, the growth inhibition was 5%. On to `Nc1ccc2c(c1)C(=O)c1cccc(N)c1C2=O`, for which the growth inhibition is 29%. Turning to `O=C(c1ccc(Cl)cc1Cl)C(Cl)Cl`, the growth inhibition is -15%. `COc1cc(C(=O)/C=C/c2ccccc2O)ccc1O`: the growth inhibition was 99% (active). Take `O=Cc1cccc2ccc3ccccc3c12`: the growth inhibition was 9%.

Turning to `O=C(Nc1ccc(Cl)cc1)OCC#CCCl`, the growth inhibition was -5%.

For `Cn1ccnc1Oc1ccc(Cl)cc1`, the growth inhibition is 26%. Take `c1ccc2c(c1)C(=NCCCN1CCCCCC1)c1cccn1-2`: the growth inhibition was -2%.
